The list is not random: actives were taken first. Their share in the collection is about 19%.
HT1080 IDH1KD tx – toxicity to HT-1080 IDH1 knockdown cells (counter line). HT-1080 IDH1 knockdown viability, ATP luminescence, 48 h. Potency, µM (doses to about 46.1 µM), hits mostly cytotoxic. 2% of 360,000 active. AID 686971
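% activity derives from luminescence (CellTiter-Glo), normalised to DMSO and no-cell wells. HT-1080-IDH1KD cells, 750/well, had 48 h compound exposure at 37 °C.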
DT40 TDP1 CPT – growth inhibition of DT40 Tdp1-/-;hTDP1 cells with camptothecin (screen for TDP1 inhibitors). AID 686979. 12% of 420,000 active. chicken DT40 Tdp1-/-;hTDP1 cells + 20 nM CPT, ATP luminescence, 48 h. Potency, µM (series often up to 46.2 µM), usual class: inhibitors; further: nearly all actives have a fitted effect of over 55% in size
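Chicken DT40 Tdp1-/- cells stably complemented with human TDP1 were seeded at 400 cells/well in medium containing 20 nM camptothecin, exposed to pin-transferred compounds, and grown at 37 °C for at least 48 hr. Viability was read as ATP luminescence.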
ELG1 DNA repair – inhibitors of ELG1-dependent DNA repair in HEK293T cells | HEK293T ELG1-luciferase reporter, luminescence, 16 h; DNA damage induced by 5-fluorouridine | Potency, µM (series often up to 46.1 µM), actives largely listed as inhibitors | 2.3% of 330,000 active; further: nearly all actives have a fitted effect of over 55% in size
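HEK293T cells expressing luciferase-tagged ELG1 (2,000/well) received 5-Fluorouridine plus compound or DMSO for 16 hr at 37 °C. Luciferase was read by ONE-Glo luminescence after 30 min at room temperature.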
IL-1B inflam inh – inflammasome signaling inhibition, IL-1 beta readout. 4.7% of 360,000 active. THP-1 LPS/ATP IL-1B secretion, AlphaLISA, 16 h; stronger effect = lower value. activity change, % at 57.5 µM; in the data active means activity change below about -50%; inconclusive means mostly about -30% to -49%
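THP-1 cells pretreated 1 hr with compounds (up to 57.5 uM final), then stimulated with LPS (250 ng/mL final) plus ATP (1.25 mM final); secreted IL-1B measured by AlphaLISA after 16 hr, decreased signal indicating inhibition.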
TDP1 cell noCPT – qHTS for Inhibitors of human tyrosyl-DNA phosphodiesterase 1 (TDP1): qHTS in cells in absence of CPT; DT40 Tdp1-/- hTDP1 cells, no CPT, ATP luminescence, 48 h; Potency, µM (highest dose often 46.2 µM), most hits filed as inhibitors; 15% of 420,000 active; AID 686978, 2013; further: nearly all actives have a fitted effect of over 55% in size
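A cellular qHTS used chicken DT40 cells lacking endogenous Tdp1 but carrying stably transfected human TDP1. Compounds were applied without camptothecin, and cell growth kinetics were judged by ATP-dependent luminescence after ≥48 hr.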
HT1080NT lethal – kills 2HG-producing HT-1080-NT fibrosarcoma cells; HT-1080-NT fibrosarcoma viability, CellTiter-Glo ATP luminescence, 48 h; Potency, µM (highest dose often 46.1 µM), actives largely listed as cytotoxic; 1.6% of 360,000 active;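 further: NT is the 2HG producing partner of a matched IDH1 knockdown line; nearly all actives have a fitted effect of over 55% in size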
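HT-1080-NT fibrosarcoma cells (2HG-overproducing), 750 cells/well in RPMI with 5% FBS, dosed after 2 h and incubated 48 h at 37C. CellTiter-Glo luminescence normalized to DMSO and no-cell wells; concentration-response curves fitted and classed.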
Of the large screens only hits and unclear results are named; the others gave an inactive call. Unless noted, the call rests on the fitted dose curve; in most records, active means well fitted curve in the direction sought with a large enough effect; inconclusive means small, poorly fitted or top-dose-only effect, or another doubt; inactive means no such curve, though single readings can be large; an effect the other way counts as inactive or inconclusive.

COc1ccccc1NS(=O)(=O)c1ccc(N/N=C/c2c(C)nn(-c3ccccc3)c2N2CCCC2)c([N+](=O)[O-])c1	DT40 TDP1 CPT inconclusive, TDP1 cell noCPT 6.51µM
CCCc1cnc(Nc2nc(C(N)Cc3ccc(OC)cc3)cs2)nc1 (configuration not stated)	HT1080 IDH1KD tx inconclusive, DT40 TDP1 CPT inconclusive, IL-1B inflam inh inconclusive, TDP1 cell noCPT inconclusive, HT1080NT lethal 21µM (no result: ELG1 DNA repair)
O=C(NCC1CCCO1)c1ccc2c(=O)n(CC3CCCO3)c(SCC(=O)N3CCCC3)nc2c1 (configuration not stated)	TDP1 cell noCPT 0.23µM
O=C(Nc1ccc(Br)cc1F)c1ccc2nsnc2c1	DT40 TDP1 CPT inconclusive, ELG1 DNA repair inconclusive, TDP1 cell noCPT 8.2µM
COc1ccc(C(C)=O)cc1Cn1c(C)c(C(=O)NCc2ccc3c(c2)OCO3)sc1=O	DT40 TDP1 CPT inconclusive, TDP1 cell noCPT inconclusive (no result: ELG1 DNA repair)
Cc1ccccc1N(C(=O)c1snc(C(N)=O)c1N)C(C(=O)NCC1CCCO1)c1ccc(F)cc1 (configuration not stated)	DT40 TDP1 CPT 15µM, TDP1 cell noCPT 10µM
CC1=C(C(=O)Nc2cccc(C(F)(F)F)c2)C(c2ccccn2)n2ncnc2N1 (configuration not stated)	none (no result: HT1080 IDH1KD tx, ELG1 DNA repair, IL-1B inflam inh, HT1080NT lethal)
COC(=O)c1ccc(COc2ccccc2/C=C(\C#N)C(=O)Nc2c(C)cc(C)cc2C)cc1	HT1080 IDH1KD tx 18µM, DT40 TDP1 CPT 8.2µM, ELG1 DNA repair inconclusive, IL-1B inflam inh -79, TDP1 cell noCPT 10µM, HT1080NT lethal 9.2µM
COc1ccc(/C=C2\CCCc3c2nc2ccccc2c3C(=O)OCC(=O)c2c(N)n(C)c(=O)n(C)c2=O)cc1	ELG1 DNA repair 3.3µM (no result: HT1080 IDH1KD tx, DT40 TDP1 CPT, IL-1B inflam inh, TDP1 cell noCPT, HT1080NT lethal)
O=C(Cc1cccs1)Nc1cccc(-c2nc3cc4ccccc4cc3[nH]2)c1	HT1080 IDH1KD tx inconclusive, DT40 TDP1 CPT 26µM, ELG1 DNA repair inconclusive, IL-1B inflam inh -97, TDP1 cell noCPT 13µM, HT1080NT lethal 23µM
COc1cc(C(C(=O)NC2CCCCC2)N(C(=O)Cc2c[nH]c3ccccc23)c2ccc(C)cc2)cc(OC)c1OC (configuration not stated)	DT40 TDP1 CPT 23.1µM, ELG1 DNA repair inconclusive, TDP1 cell noCPT 25.9µM
C[C@H](CO)N1C[C@H](C)[C@H](CN(C)C(=O)Nc2ccc(C(F)(F)F)cc2)OCc2cnnn2CCCC1=O	none (no result: ELG1 DNA repair)
COc1cc(Cl)c(NC(=O)c2cc(S(=O)(=O)N3CCOCC3)cn2C)c(OC)c1	none (no result: HT1080 IDH1KD tx, ELG1 DNA repair, IL-1B inflam inh, HT1080NT lethal)
Clc1ccc(-c2noc(-c3cccnc3N3CCN(c4ccccc4)CC3)n2)cc1	TDP1 cell noCPT inconclusive (no result: HT1080 IDH1KD tx, ELG1 DNA repair, IL-1B inflam inh, HT1080NT lethal)
COc1ccc(NC(=O)CN2CCN(c3ccccc3F)CC2)cc1	none
COc1ccc(/C=C/C(=O)N2CCCc3ccccc32)c(OC)c1	DT40 TDP1 CPT inconclusive, ELG1 DNA repair inconclusive, IL-1B inflam inh inconclusive, TDP1 cell noCPT inconclusive
COc1ccc(NC(=O)C(Cc2ccccc2)n2cccc2)cc1OC (configuration not stated)	DT40 TDP1 CPT 8.2µM, TDP1 cell noCPT 21µM
N#CC(c1ccc([N+](=O)[O-])cc1)C(CC(=O)c1ccccc1)c1ccccc1 (configuration not stated)	DT40 TDP1 CPT inconclusive, IL-1B inflam inh inconclusive, TDP1 cell noCPT 16.4µM (no result: ELG1 DNA repair)
CCCN(CCC)C(=O)CSc1nc2sc3c(c2c(=O)n1-c1ccccc1)CCN(C(C)=O)C3	DT40 TDP1 CPT inconclusive (no result: HT1080 IDH1KD tx, ELG1 DNA repair, IL-1B inflam inh, HT1080NT lethal)
C[C@H](CO)N1C[C@H](C)[C@@H](CN(C)C(=O)Nc2ccccc2)Oc2c(NC(=O)Nc3ccc4c(c3)OCO4)cccc2C1=O	DT40 TDP1 CPT 13µM, ELG1 DNA repair inconclusive, TDP1 cell noCPT inconclusive
COc1cc(CC(=O)N(c2ccccc2)c2nc(C)cs2)cc(OC)c1OC	DT40 TDP1 CPT inconclusive, ELG1 DNA repair inconclusive, TDP1 cell noCPT inconclusive
C[C@@H](CSc1ccc(Br)cc1)CN1CC[C@H](O)CCC1=O	DT40 TDP1 CPT 13µM, TDP1 cell noCPT 13µM
O=C(CSc1nc2ccccc2[nH]1)N1CCN(c2ccccc2)CC1	none
